According to PubChem BioAssay (NCI):
Compounds without any hit were thinned out: in the full panel of roughly 83,000, 20% have a hit.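 48-hour exposure, single concentration, 96-well plates; percent growth endpoint where 0 means no net growth. Active: below 10.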 The source made the active and inactive calls.

Experiments:
Assay in all cases: NCI-60 one-dose screen, 48 h (100 = growth as untreated, 0 = no growth, -100 = all killed)
SR leukemia = details: 10 µM unless noted
RPMI-8226 leukemia = details: 10 µM unless noted
OVCAR-5 ovarian = details: 10 µM unless noted
OVCAR-4 ovarian = details: 10 µM unless noted
SK-OV-3 ovarian = details: 10 µM unless noted
IGROV1 ovarian = details: 10 µM unless noted
OVCAR-3 ovarian = details: 10 µM unless noted
HS 578T breast = details: 10 µM
NCI/ADR-RES ovarian = details: 10 µM unless noted
OVCAR-8 ovarian = details: 10 µM unless noted

Row | Compound | growth (SR leukemia) | growth (RPMI-8226 leukemia) | growth (OVCAR-5 ovarian) | growth (OVCAR-4 ovarian) | growth (SK-OV-3 ovarian) | growth (IGROV1 ovarian) | growth (OVCAR-3 ovarian) | growth (HS 578T breast) | growth (NCI/ADR-RES ovarian) | growth (OVCAR-8 ovarian)
1 | COc1cc(C2Nc3ccccc3S2)cc(CN2CCOCC2)c1O (stereo unspecified) | 49% (inactive) | 81.1% (inactive) | 122% (inactive) | 87.5% (inactive) | 83.3% (inactive) | 39% (inactive) | 52% (inactive) | 72.2% (inactive) | 34.2% (inactive) | 
2 | COc1cc(-c2csc(NC(=O)Nc3cccc(C(F)(F)F)c3)n2)cc(OC)c1OC | 67.3% (inactive) | 18.6% (inactive) | 80.3% (inactive) | 29.9% (inactive) | 80.7% (inactive) | 59.6% (inactive) | 37.7% (inactive) | 71.2% (inactive) | 26.5% (inactive) | 
3 | CCCCCCCCCCCCCC(=S)NCCCC[C@H](NC(=O)OCc1ccccc1)C(=O)Nc1ccccc1 |  | 32% (inactive) | 89.5% (inactive) | 54.6% (inactive) | 78.2% (inactive) | 54% (inactive) | 22.1% (inactive) | 61.1% (inactive) | 34.8% (inactive) | 40.3% (inactive)
4 | Clc1ccc(Nc2ncnc3c2sc2ncccc23)c(Cl)c1 | 9.78% (active) |  | 59.5% (inactive) | 84.9% (inactive) | 25.5% (inactive) | 70.4% (inactive) | 55.5% (inactive) | 95.8% (inactive) | 15% (inactive) | 4.31% (active)
5 | O=C(NCCNC(=O)c1cc(S(=O)(=O)NCCc2ccccc2)c(O)c(O)c1O)c1cc(S(=O)(=O)NCCc2ccccc2)c(O)c(O)c1O |  | 79.5% (inactive) | 82.3% (inactive) | 62.3% (inactive) | 33.1% (inactive) | 31.5% (inactive) | 19.7% (inactive) | 52.2% (inactive) | 76.1% (inactive) | 40.2% (inactive)
6 | CC(C)NC(=O)OCC#CCOC(=O)NC(C)C | 102% (inactive) |  | 110% (inactive) | 121% (inactive) | 94.8% (inactive) | 90.6% (inactive) | 108% (inactive) | 115% (inactive) | 109% (inactive) | 
7 | c1ccc(C2=Nc3ccccc3SC2)cc1 | 107% (inactive) |  | 98.6% (inactive) | 91.5% (inactive) | 110% (inactive) | 88.6% (inactive) | 99.4% (inactive) |  | 113% (inactive) | 101% (inactive)
8 | CCCc1n(Cc2ccc3ccccc3c2)c2ccccc2[n+]1Cc1ccc2ccccc2c1 | -46.7% (active) |  | -27.1% (active) | -16% (active) | -21.5% (active) | -64.8% (active) | -76.8% (active) | -8.47% (active) | 79.4% (inactive) | -71.3% (active)
9 | O=[N+]([O-])c1ccccc1CN1CCCCC1 |  | 109% (inactive) | 102% (inactive) | 114% (inactive) | 127% (inactive) | 114% (inactive) | 109% (inactive) | 118% (inactive) | 104% (inactive) | 108% (inactive)
10 | CC1=NC(c2ccc(Cl)cc2)C2=C(N1)/C(=C/c1ccc(Cl)cc1)CCC2 (stereo unspecified) |  | -1.96% (active) | 114% (inactive) | 83.6% (inactive) | 109% (inactive) | 98.8% (inactive) | 104% (inactive) | 97.9% (inactive) | 98% (inactive) | 79% (inactive)
11 | Fc1ccc(-c2ccnc3nc(-c4ccncc4)nn23)cc1 |  | 98.5% (inactive) | 100% (inactive) | 109% (inactive) | 104% (inactive) | 104% (inactive) | 105% (inactive) | 113% (inactive) | 106% (inactive) | 96.5% (inactive)
12 | COC(=O)C(C)NC1=C(Cl)C(=O)C(NC(C)C(=O)OC)=C(Cl)C1=O (stereo unspecified) | 92.9% (inactive) |  | 111% (inactive) | 78.6% (inactive) | 105% (inactive) | 120% (inactive) | 61.2% (inactive) | 113% (inactive) | 101% (inactive) | 94.2% (inactive)
13 | COc1ccc(/C=c2\c(=O)n(-c3ccccc3)c3nn4c(=O)c(=O)[nH]nc4n23)cc1 | 108% (inactive) |  | 146% (inactive) | 107% (inactive) | 113% (inactive) | 113% (inactive) | 115% (inactive) | 114% (inactive) | 106% (inactive) | 109% (inactive)
14 | CC(=O)c1cc(C(=O)c2ccc3c(c2)Sc2ccccc2N3)c2c(C)cccn12 | 12.8% (inactive) |  | 45.4% (inactive) | 47% (inactive) | 25.1% (inactive) | 34.1% (inactive) | -27.5% (active) | 56.2% (inactive) | 9.46% (active) | 18.8% (inactive)
15 | NCCCOc1cc2ccccc2cc1C(=O)NCCCOc1cc2ccccc2cc1C(=O)Nc1ccc(Cl)cc1O | -7.88% (active) |  | -92.5% (active) | -77.4% (active) | -80.4% (active) | -31.6% (active) | -31.2% (active) | 14.5% (inactive) | 29.2% (inactive) | -57.6% (active)
16 | Brc1cccc(-n2ncc3c(Nc4ccc(-c5nnc(-c6ccccc6)o5)cc4)ncnc32)c1 | 119% (inactive) |  | 104% (inactive) | 107% (inactive) | 110% (inactive) | 112% (inactive) | 99.6% (inactive) | 110% (inactive) | 98.6% (inactive) | 97.8% (inactive)
17 | CC(C)=CCC[C@H](C)c1ccc(C)c2c1OCN(CCO)C2 |  | 83.2% (inactive) | 83.7% (inactive) | 79% (inactive) | 105% (inactive) | 66.7% (inactive) | 86.1% (inactive) | 75.6% (inactive) | 73.5% (inactive) | 86.3% (inactive)
18 | CC1=C(C(=O)Nc2ccc(F)cc2)C(c2ccc(Cl)cc2)C2=C(CC(C)(C)CC2=O)N1 (stereo unspecified) |  | 70% (inactive) | 93.5% (inactive) | 77.6% (inactive) | 101% (inactive) | 89.6% (inactive) | 89.9% (inactive) | 80.4% (inactive) | 87.9% (inactive) | 89.1% (inactive)
19 | CCOC(=O)c1ccccc1SC(C[N+](=O)[O-])c1ccccc1 (stereo unspecified) | 38.2% (inactive) |  | 100% (inactive) | 89.1% (inactive) | 117% (inactive) | 72.1% (inactive) | 104% (inactive) | 104% (inactive) | 112% (inactive) | 85.8% (inactive)
20 | C=CCn1c(SCC(=O)Nc2ccc(C(=O)/C=C/c3ccccc3)cc2)nnc1-c1ccc(OC)c(OC)c1 |  | 2.52% (active) | 108% (inactive) | 72.5% (inactive) | 93.4% (inactive) | 81.6% (inactive) | 78.1% (inactive) | 96.4% (inactive) | 80.1% (inactive) | 78.5% (inactive)
21 | Nc1ncnc2c1N=C(c1ccc(F)cc1)CC(c1sc(Cl)nc1Cl)N2 (stereo unspecified) |  | 76.5% (inactive) | 99.6% (inactive) | 97.9% (inactive) | 95.7% (inactive) | 93.5% (inactive) | 101% (inactive) | 92.5% (inactive) |  | 87.4% (inactive)
22 | CN(C)c1ccc(N2Cc3ccccc3OC3=C2C(=O)c2c(O)ccc(O)c2C3=O)cn1 |  | -17.2% (active) | -50.6% (active) | -98.2% (active) | -7.84% (active) | -63.3% (active) | -95.8% (active) | 44.7% (inactive) | 3.51% (active) | -12.1% (active)
23 | Cc1cc(C)c2c(NC(=O)Nc3ccc(Cl)c(Cl)c3)n[nH]c2n1 | 96.6% (inactive) |  | 101% (inactive) | 93.2% (inactive) | 100% (inactive) | 111% (inactive) | 113% (inactive) | 114% (inactive) | 102% (inactive) | 110% (inactive)
24 | CCOc1cccc(/C=N/NC(=O)Cc2ccc(Nc3ccnc(C(F)(F)F)c3)cc2)c1O |  | 4.35% (active) | 19.6% (inactive) | 22% (inactive) | 20% (inactive) | 11.3% (inactive) | 39.7% (inactive) | 76.4% (inactive) | 48% (inactive) | 16.7% (inactive)
25 | COc1c(C(=O)/C=C/c2ccc(C)o2)c(O)cc2occc12 | 42.8% (inactive) |  | 107% (inactive) | 80.9% (inactive) | 88.6% (inactive) | 69.3% (inactive) | 47.6% (inactive) | 65.8% (inactive) | 52.2% (inactive) | 
26 | O=C(OCc1ccc2c(Cl)cc(Cl)c(O)c2n1)c1cc2ccccc2[nH]1 | 0.939% (active) |  | -55.2% (active) | -70.4% (active) | 67.5% (inactive) | -89.5% (active) | -92.1% (active) | -14.4% (active) | -35.3% (active) | -24.9% (active)
27 | COc1cc2c(cc1I)-c1c(cc(OC)c(OC)c1OC)CC[C@@H]2NC(C)=O |  | 35.5% (inactive) | 36% (inactive) | 40.8% (inactive) | 10.3% (inactive) | 9.96% (active) | 17.3% (inactive) | -21.4% (active) | -19.2% (active) | 24.6% (inactive)
28 | Cc1ccc(NC(=O)c2nc(S(C)=O)oc2-c2ccc(F)cc2)cc1Nc1nccc(-c2cccnc2)n1 (stereo unspecified) | -14.7% (active) |  | 112% (inactive) | 108% (inactive) | 90.3% (inactive) | 33.1% (inactive) | 18.8% (inactive) | 82% (inactive) | 95.9% (inactive) | 37.9% (inactive)
29 | COc1c(-c2cc(-c3ccc(C)o3)[nH]c(=O)n2)c(O)cc2occc12 | 27.1% (inactive) |  | 99% (inactive) | 72.4% (inactive) | 81.8% (inactive) | 58.4% (inactive) | 32.9% (inactive) | 54.5% (inactive) | 29.7% (inactive) | 
